Data from PubChem BioAssay (NCI).
Compounds without any hit were thinned out: in the full panel of roughly 79,000, 15% have a hit. Unmarked numbers belong to inactive results. Active and inactive are the calls of the source. Cut-off read from the data, not from the text of the source: active = growth inhibition above about 70%; inactive = the rest.

Tests used:
[1] = NCI Yeast Anticancer Drug Screen. Data for the rad52 strain (AID 147);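 note: 0% = growth of vehicle-treated control cultures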; conditions: S. cerevisiae rad52 mutant growth inhibition, active compounds read high
Method in brief: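 Genetically altered yeast (DNA damage repair defect) treated with compound; inhibition calculated relative to vehicle.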

[2] = NCI Yeast Anticancer Drug Screen. Data for the wt1 strain (AID 149);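 note: 0% = growth of vehicle-treated wt1 cultures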; conditions: S. cerevisiae wt1 strain (SPY 50644) growth inhibition, active compounds read high
Method in brief: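 Growth inhibition read against vehicle controls after compound exposure of the wt1 yeast strain.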

[3] = NCI Yeast Anticancer Drug Screen. Data for the mgt1 strain (AID 153); conditions: S. cerevisiae mgt1 mutant growth inhibition, active compounds read high
Method in brief: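 Read-out: yeast growth inhibition vs vehicle control. Strain mgt1, drawn from a panel altered in DNA damage repair or cell cycle control.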

[4] = NCI Yeast Anticancer Drug Screen. Data for the rad50 strain (AID 155);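 note: 0% = growth of vehicle-only cultures of the same strain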; conditions: S. cerevisiae rad50 strain growth inhibition, active compounds read high
Method in brief: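 Readout: growth inhibition relative to vehicle-treated cultures. Compound exposure was carried out in a genetically defined yeast strain deficient in DNA damage repair.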

[5] = NCI Yeast Anticancer Drug Screen. Data for the mec2-1 strain (AID 157); conditions: S. cerevisiae mec2-1 strain, active compounds read high
Method in brief: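 Cells of the genetically defined mec2-1 yeast strain are incubated with test compound. Inhibition of growth is calculated against vehicle-treated controls.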

[6] = NCI Yeast Anticancer Drug Screen. Data for the rad14 strain (AID 159);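 note: 0% = growth of vehicle-treated control cultures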; conditions: S. cerevisiae rad14 strain growth inhibition, active compounds read high
Method in brief: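 Growth inhibition vs vehicle controls; genetically altered yeast strain (DNA damage repair defect) treated with test compounds.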

[7] = NCI Yeast Anticancer Drug Screen. Data for the sgs1 mgt1 strain (AID 161);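 note: 0% = growth of cultures given vehicle only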; conditions: S. cerevisiae sgs1 mgt1 strain, active compounds read high
Method in brief: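 Genetically altered yeast, compound exposure, growth inhibition relative to vehicle.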

[8] = NCI Yeast Anticancer Drug Screen. Data for the CLN2oe strain (AID 163);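 note: 0% = growth of vehicle-only control cultures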; conditions: S. cerevisiae CLN2oe strain, active compounds read high
Method in brief: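 Strain altered in cell-cycle control, incubated with compound; growth compared to solvent-treated controls.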

[9] = NCI Yeast Anticancer Drug Screen. Data for the bub3 strain (AID 167); conditions: S. cerevisiae bub3 mutant strain, active compounds read high
Method in brief: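 Readout: yeast growth inhibition, expressed relative to vehicle-only wells. The test organism is a mutant strain from a panel with lesions in DNA repair or checkpoint genes.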

[10] = NCI Yeast Anticancer Drug Screen. Data for the wt2 strain (AID 169);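 note: 0% = growth of vehicle-treated yeast cultures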; conditions: S. cerevisiae wt2 strain growth inhibition, active compounds read high
Method in brief: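 Steps: yeast strain treated with compound; growth recorded; inhibition calculated relative to cultures given vehicle alone.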

[11] = NCI Yeast Anticancer Drug Screen. Data for the mlh1 strain (AID 171);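 note: 0% = growth of vehicle-treated control cultures of the same strain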; conditions: S. cerevisiae mlh1 strain growth inhibition, active compounds read high
Method in brief: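 Yeast screen: mutant strain plus compound, growth scored against vehicle control wells.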

[12] = NCI Yeast Anticancer Drug Screen. Data for the sgs1 strain (AID 173);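 note: 0% = growth of vehicle-only control cultures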; conditions: S. cerevisiae sgs1 mutant, active compounds read high
Method in brief: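 Inhibition of yeast growth served as the measure. The mutant strain was treated with each compound, and growth was normalised to cultures receiving vehicle alone.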

[13] = NCI Yeast Anticancer Drug Screen. Data for the mlh1 rad18 strain (AID 175); conditions: S. cerevisiae mlh1 rad18 strain growth inhibition, active compounds read high
Method in brief: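 Compound-treated yeast growth, normalised to vehicle controls. Strain bears defined DNA repair mutations.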

[14] = NCI Yeast Anticancer Drug Screen. Data for the rad18 strain (AID 177); conditions: S. cerevisiae rad18 mutant growth inhibition, active compounds read high
Method in brief: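 Inhibition values reflect reduced yeast growth compared with vehicle-treated controls, using a strain engineered with a DNA damage repair defect.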

[15] = NCI Yeast Anticancer Drug Screen. Data for the cln2 rad14 strain (AID 165);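 note: 0% = growth equal to vehicle treated cultures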; conditions: S. cerevisiae cln2 rad14 strain, active compounds read high
Method in brief: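 The screen exposed genetically defined yeast (cln2 rad14) to test compounds and scored growth inhibition relative to vehicle-treated controls.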

[16] = at 5.0 µM (retest, dose inferred, filed as 0.5)
[17] = at 50.0 µM (retest, dose inferred, filed as 5.0)

Structure (SMILES): CCCCCCCCCCCC1=C(O)C(=O)C=C(O)C1=O
- growth inhibition ([1]; at 1.2 µM): -7%
- growth inhibition ([1]; at 3.7 µM): -2%
- growth inhibition ([1]; at 11.0 µM): 68%
- growth inhibition ([1]; at 33.0 µM): 88% (active)
- growth inhibition ([1]; at 100.0 µM): 94% (active)
- growth inhibition ([2]; at 1.2 µM): -4%
- growth inhibition ([2]; at 3.7 µM): -7%
- growth inhibition ([2]; at 11.0 µM): 64%
- growth inhibition ([2]; at 33.0 µM): 94% (active)
- growth inhibition ([2]; at 100.0 µM): 91% (active)
- growth inhibition ([3]; at 1.2 µM): -3%
- growth inhibition ([3]; at 3.7 µM): -5%
- growth inhibition ([3]; at 11.0 µM): 22%
- growth inhibition ([3]; at 33.0 µM): 89% (active)
- growth inhibition ([3]; at 100.0 µM): 91% (active)
- growth inhibition ([4]; at 1.2 µM): -15%
- growth inhibition ([4]; at 3.7 µM): -15%
- growth inhibition [4, 16]: 32%
- growth inhibition ([4]; at 11.0 µM): 36%
- growth inhibition ([4]; at 33.0 µM): 94% (active)
- growth inhibition [4, 17]: 79% (active)
- growth inhibition ([4]; at 50.0 µM): 46.5%
- growth inhibition ([4]; at 100.0 µM): 93% (active)
- growth inhibition ([5]; at 1.2 µM): -7%
- growth inhibition ([5]; at 3.7 µM): -4%
- growth inhibition [5, 16]: 9%
- growth inhibition ([5]; at 11.0 µM): 63%
- growth inhibition ([5]; at 33.0 µM): 94% (active)
- growth inhibition [5, 17]: 90% (active)
- growth inhibition ([5]; at 50.0 µM): 37.9%
- growth inhibition ([5]; at 100.0 µM): 95% (active)
- growth inhibition ([6]; at 1.2 µM): 2%
- growth inhibition ([6]; at 3.7 µM): 0%
- growth inhibition ([6]; at 11.0 µM): 80% (active)
- growth inhibition ([6]; at 33.0 µM): 96% (active)
- growth inhibition ([6]; at 100.0 µM): 80% (active)
- growth inhibition [7, 16]: 30%
- growth inhibition [7, 17]: 85% (active)
- growth inhibition ([7]; at 50.0 µM): 46.9%
- growth inhibition ([8]; at 1.2 µM): -7%
- growth inhibition ([8]; at 3.7 µM): -17%
- growth inhibition ([8]; at 11.0 µM): 63%
- growth inhibition ([8]; at 33.0 µM): 93% (active)
- growth inhibition ([8]; at 100.0 µM): 91% (active)
- growth inhibition ([9]; at 1.2 µM): -10%
- growth inhibition ([9]; at 3.7 µM): -4%
- growth inhibition [9, 16]: 81% (active)
- growth inhibition ([9]; at 11.0 µM): 54%
- growth inhibition ([9]; at 33.0 µM): 96% (active)
- growth inhibition [9, 17]: 89% (active)
- growth inhibition ([9]; at 50.0 µM): 57%
- growth inhibition ([9]; at 100.0 µM): 95% (active)
- growth inhibition ([10]; at 1.2 µM): 3%
- growth inhibition ([10]; at 3.7 µM): 8%
- growth inhibition ([10]; at 11.0 µM): 79% (active)
- growth inhibition ([10]; at 33.0 µM): 96% (active)
- growth inhibition ([10]; at 100.0 µM): 81% (active)
- growth inhibition ([11]; at 1.2 µM): -12%
- growth inhibition ([11]; at 3.7 µM): -9%
- growth inhibition ([11]; at 11.0 µM): 37%
- growth inhibition ([11]; at 33.0 µM): 93% (active)
- growth inhibition ([11]; at 100.0 µM): 91% (active)
- growth inhibition ([12]; at 1.2 µM): -19%
- growth inhibition ([12]; at 3.7 µM): -11%
- growth inhibition ([12]; at 11.0 µM): 46%
- growth inhibition ([12]; at 33.0 µM): 95% (active)
- growth inhibition ([12]; at 100.0 µM): 89% (active)
- growth inhibition [13, 16]: 41%
- growth inhibition [13, 17]: 90% (active)
- growth inhibition ([13]; at 50.0 µM): 72.3% (active)
- growth inhibition ([14]; at 1.2 µM): -9%
- growth inhibition ([14]; at 3.7 µM): -6%
- growth inhibition ([14]; at 11.0 µM): 64%
- growth inhibition ([14]; at 33.0 µM): 95% (active)
- growth inhibition ([14]; at 100.0 µM): 92% (active)

Structure (SMILES): CC(O)C(O)C(O)C(/C=N\Nc1ccccc1)=N/Nc1ccccc1 (stereo not given)
- growth inhibition ([1]; at 1.2 µM): 5%
- growth inhibition ([1]; at 3.7 µM): 10%
- growth inhibition ([1]; at 11.0 µM): 12%
- growth inhibition ([1]; at 33.0 µM): 69%
- growth inhibition ([1]; at 100.0 µM): 98% (active)
- growth inhibition ([2]; at 1.2 µM): 4%
- growth inhibition ([2]; at 3.7 µM): 9%
- growth inhibition ([2]; at 11.0 µM): 13%
- growth inhibition ([2]; at 33.0 µM): 8%
- growth inhibition ([2]; at 100.0 µM): 96% (active)
- growth inhibition ([3]; at 1.2 µM): 6%
- growth inhibition ([3]; at 3.7 µM): 9%
- growth inhibition ([3]; at 11.0 µM): 10%
- growth inhibition ([3]; at 33.0 µM): 47%
- growth inhibition ([3]; at 100.0 µM): 99% (active)
- growth inhibition ([4]; at 1.2 µM): 5%
- growth inhibition ([4]; at 3.7 µM): 5%
- growth inhibition [4, 16]: 19%
- growth inhibition ([4]; at 11.0 µM): 10%
- growth inhibition ([4]; at 33.0 µM): 63%
- growth inhibition [4, 17]: 51%
- growth inhibition ([4]; at 50.0 µM): 97.8% (active)
- growth inhibition ([4]; at 100.0 µM): 98% (active)
- growth inhibition ([5]; at 1.2 µM): -4%
- growth inhibition ([5]; at 3.7 µM): 1%
- growth inhibition [5, 16]: -5%
- growth inhibition ([5]; at 11.0 µM): 11%
- growth inhibition ([5]; at 33.0 µM): 46%
- growth inhibition [5, 17]: 51%
- growth inhibition ([5]; at 50.0 µM): 58.3%
- growth inhibition ([5]; at 100.0 µM): 98% (active)
- growth inhibition ([6]; at 1.2 µM): -2%
- growth inhibition ([6]; at 3.7 µM): -1%
- growth inhibition ([6]; at 11.0 µM): 4%
- growth inhibition ([6]; at 33.0 µM): 21%
- growth inhibition ([6]; at 100.0 µM): 99% (active)
- growth inhibition [7, 16]: 3%
- growth inhibition [7, 17]: 56%
- growth inhibition ([7]; at 50.0 µM): 95.5% (active)
- growth inhibition ([8]; at 1.2 µM): -7%
- growth inhibition ([8]; at 3.7 µM): -4%
- growth inhibition ([8]; at 11.0 µM): -5%
- growth inhibition ([8]; at 33.0 µM): 18%
- growth inhibition ([8]; at 100.0 µM): 28%
- growth inhibition [15, 16]: 1%
- growth inhibition [15, 17]: 49%
- growth inhibition ([15]; at 50.0 µM): 8.25%
- growth inhibition ([9]; at 1.2 µM): -3%
- growth inhibition ([9]; at 3.7 µM): -3%
- growth inhibition [9, 16]: -7%
- growth inhibition ([9]; at 11.0 µM): 19%
- growth inhibition ([9]; at 33.0 µM): 24%
- growth inhibition [9, 17]: 43%
- growth inhibition ([9]; at 50.0 µM): 69.1%
- growth inhibition ([9]; at 100.0 µM): 30%
- growth inhibition ([10]; at 1.2 µM): 2%
- growth inhibition ([10]; at 3.7 µM): 8%
- growth inhibition ([10]; at 11.0 µM): 10%
- growth inhibition ([10]; at 33.0 µM): 38%
- growth inhibition ([10]; at 100.0 µM): 99% (active)
- growth inhibition ([11]; at 1.2 µM): 3%
- growth inhibition ([11]; at 3.7 µM): 4%
- growth inhibition ([11]; at 11.0 µM): 6%
- growth inhibition ([11]; at 33.0 µM): 68%
- growth inhibition ([11]; at 100.0 µM): 98% (active)
- growth inhibition ([12]; at 1.2 µM): 1%
- growth inhibition ([12]; at 3.7 µM): 10%
- growth inhibition ([12]; at 11.0 µM): 11%
- growth inhibition ([12]; at 33.0 µM): 68%
- growth inhibition ([12]; at 100.0 µM): 98% (active)
